# Assay results published in PubChem BioAssay (EPA / NIEHS).
# Active and inactive are the calls of the source. How the source made its calls: active means hit-call score of the fitted dose curve at least 0.9, where 1 is the maximum; inactive means score below 0.9. Peptide text beside a SMILES is read from it.
# System: not listed separately
# Assay: ATG_DR4_LXR_CIS: Attagene CIS-FACTORIAL HepG2 Assay for human Liver X Receptor (LXR), DR4 submotif (AID 2282929)
# Conditions: HepG2 Attagene DR4 cis-reporter, mRNA transcription; actives raise or lower the signal
# In short: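 Cells were transfected with multiple reporter transcription units, exposed to chemicals for 24 hours, then lysed for RNA. Reporter mRNA induction was measured by RT-PCR with capillary electrophoresis detection and fitted in both directions relative to DMSO.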
SMILES,outcome,AC50
CN1CCN(C)CC1,inactive,
CC(C)OC(=O)c1ccccc1,inactive,
COC(=O)[C@H](Cc1ccccc1)NC(=O)[C@@H](N)CC(=O)O (H-Asp-Phe-OMe),inactive,
C=CCCCCCCCCC=O,inactive,
c1ccc(-c2nc3ccccc3[nH]2)cc1,inactive,
CC(=O)/C=C/C1C(C)=CCCC1(C)C (stereo not drawn),inactive,
C=C(C)C1CC=C(C)CC1 (stereo not drawn),inactive,
CCCCCCCCC(CO)CCCCCC (stereo not drawn),,53 µM (active)
O=C(O)c1ccc2c(c1)C(=O)OC2=O,inactive,
CC(C)(c1ccccc1)c1ccc(Nc2ccc(C(C)(C)c3ccccc3)cc2)cc1,inactive,
CCCC(C)C(=O)OCC (stereo not drawn),inactive,
NC(=O)Nc1ccccc1,inactive,
CC1=CCC(C(C)C)C=C1 (stereo not drawn),inactive,
CCN(CC)c1cccc(C)c1,inactive,
CC(=O)OC/C=C(/C)CCC=C(C)C,inactive,
O=C(O)c1cc(O)c2ccccc2c1O,,42.5 µM (active)

# Molecular target: Aryl hydrocarbon receptor (Homo sapiens) (UniProt P35869)
# Assay: ATG_Ahr_CIS: Attagene CIS-FACTORIAL HepG2 Assay for human Aryl Hydrocarbon Receptor (Ahr) (AID 2282930)
# Conditions: HepG2 AhR cis-factorial reporter transcription; actives raise or lower the signal
# In short: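 Endogenous factor activity is tracked through cis-promoter reporter units transfected into HepG2 cells. Transcript levels at 24 h are read by fluorescent RT-PCR and capillary electrophoresis, with activity in either direction scored relative to DMSO.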
# Chain of Aryl hydrocarbon receptor (Homo sapiens) (P35869 whole entry, looked up): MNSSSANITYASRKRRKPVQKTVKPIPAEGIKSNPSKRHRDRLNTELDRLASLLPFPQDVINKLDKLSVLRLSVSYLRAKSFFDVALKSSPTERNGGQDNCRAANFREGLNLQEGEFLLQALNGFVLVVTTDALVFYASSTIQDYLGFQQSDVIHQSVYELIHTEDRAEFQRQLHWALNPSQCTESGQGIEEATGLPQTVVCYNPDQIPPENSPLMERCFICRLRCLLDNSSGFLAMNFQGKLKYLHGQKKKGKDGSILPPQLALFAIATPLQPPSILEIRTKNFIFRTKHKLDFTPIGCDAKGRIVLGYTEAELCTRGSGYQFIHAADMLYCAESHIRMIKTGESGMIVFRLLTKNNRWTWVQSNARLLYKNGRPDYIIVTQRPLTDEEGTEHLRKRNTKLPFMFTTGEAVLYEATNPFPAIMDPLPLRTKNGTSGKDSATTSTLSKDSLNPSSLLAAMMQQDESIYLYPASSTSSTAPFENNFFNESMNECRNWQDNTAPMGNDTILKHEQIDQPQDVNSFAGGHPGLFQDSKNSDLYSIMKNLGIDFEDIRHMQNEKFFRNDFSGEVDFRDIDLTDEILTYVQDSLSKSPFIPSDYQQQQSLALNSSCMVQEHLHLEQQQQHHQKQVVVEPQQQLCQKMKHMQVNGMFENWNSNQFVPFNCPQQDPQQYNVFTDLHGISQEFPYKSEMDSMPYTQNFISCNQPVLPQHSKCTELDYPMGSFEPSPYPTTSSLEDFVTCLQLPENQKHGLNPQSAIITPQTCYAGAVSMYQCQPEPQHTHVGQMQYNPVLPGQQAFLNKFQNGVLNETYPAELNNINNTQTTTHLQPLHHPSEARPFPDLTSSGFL
SMILES,AC50,outcome
O=S(=O)(O)c1ccc(N=Nc2c(O)ccc3ccccc23)cc1,1.3 µM (active),
CC1(C)[C@@H]2CC[C@@]1(C)C(=O)C2,,inactive
Cc1ccc(C)c(OCCCC(C)(C)C(=O)O)c1,,inactive
COc1ccc(C(=O)/C(Br)=C\C(=O)O)cc1,,inactive
C/C=C/C=C/CCCCCCCO,,inactive
CCCCCCCCCCCC(C)=O,,inactive
CC(=O)OCC=C(C)C,,inactive
CCCC=C(C=O)CC,100 µM (active),
CCc1cccc(C)c1N,,inactive
CCCCCCCCCCCCC,,inactive
COCC(=O)O,,inactive
CCC1COC(=O)O1 (stereo not drawn),,inactive
CCCC1CCCC(=O)O1 (stereo not drawn),,inactive
C[Si](C)(C)N[Si](C)(C)C,,inactive
CCCC(CC)c1ccccc1 (stereo not drawn),,inactive
CC(=O)OC1CCCCC1,,inactive
CCCCCC(=O)OCC,,inactive
CC1CC(=O)CC(C)(C)C1 (stereo not drawn),,inactive
CC(C)(C)NC(=O)[C@H]1CC[C@H]2[C@@H]3CC[C@H]4NC(=O)C=C[C@]4(C)[C@H]3CC[C@]12C,,inactive

SMILES,AC50,outcome
CCC1(C)C(=O)N(Cl)C(=O)N1Cl (stereo not drawn),,inactive
CC/C=C\CCOC(=O)c1ccccc1O,,inactive
CN1CCN(C)CC1,,inactive
CC(C)OC(=O)c1ccccc1,,inactive
COC(=O)[C@H](Cc1ccccc1)NC(=O)[C@@H](N)CC(=O)O (H-Asp-Phe-OMe),,inactive
C=CCCCCCCCCC=O,,inactive
c1ccc(-c2nc3ccccc3[nH]2)cc1,,inactive
CC(=O)/C=C/C1C(C)=CCCC1(C)C (stereo not drawn),,inactive
C=C(C)C1CC=C(C)CC1 (stereo not drawn),,inactive
CCCCCCCCC(CO)CCCCCC (stereo not drawn),,inactive
O=C(O)c1ccc2c(c1)C(=O)OC2=O,,inactive
CC(C)(c1ccccc1)c1ccc(Nc2ccc(C(C)(C)c3ccccc3)cc2)cc1,,inactive
CCCC(C)C(=O)OCC (stereo not drawn),,inactive
NC(=O)Nc1ccccc1,,inactive
CC1=CCC(C(C)C)C=C1 (stereo not drawn),,inactive
CCN(CC)c1cccc(C)c1,,inactive
CC(=O)OC/C=C(/C)CCC=C(C)C,,inactive
O=C(O)c1cc(O)c2ccccc2c1O,0.0305 µM (active),
